Experiment [1] can be described thus: NCI Yeast Anticancer Drug Screen. Data for the rad50 strain (AID 155).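 Note: 0% = growth of vehicle-only cultures of the same strain.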 As to conditions: S. cerevisiae rad50 strain growth inhibition, hits give high values. In outline:
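DNA repair mutant yeast, compound exposure, growth read-out; inhibition is taken relative to vehicle.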

Experiment [2] is described as follows: NCI Yeast Anticancer Drug Screen. Data for the mec2-1 strain (AID 157). The conditions noted are these: S. cerevisiae mec2-1 strain, hits give high values. In outline: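 Readout is yeast growth inhibition, normalised to vehicle-treated controls, in the mec2-1 strain exposed to compound.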
A short description of experiment [3]: NCI Yeast Anticancer Drug Screen. Data for the sgs1 mgt1 strain (AID 161).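 Note: 0% = growth of cultures given vehicle only.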 As to conditions: S. cerevisiae sgs1 mgt1 strain, hits give high values. In outline:
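Compounds are added to genetically altered yeast, and growth is compared with cultures given vehicle alone to give percent inhibition.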

Experiment [4] can be described thus: NCI Yeast Anticancer Drug Screen. Data for the cln2 rad14 strain (AID 165).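 Note: 0% = growth equal to vehicle treated cultures.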 As to conditions: S. cerevisiae cln2 rad14 strain, hits give high values. In a few lines:
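Relative to vehicle controls, growth inhibition of compound-treated cln2 rad14 yeast was recorded.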

A short description of experiment [5]: NCI Yeast Anticancer Drug Screen. Data for the bub3 strain (AID 167). As to conditions: S. cerevisiae bub3 mutant strain, hits give high values. In a few lines: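 In this screen, a yeast mutant lacking normal mitotic checkpoint function is challenged with compound. Relative growth versus vehicle gives the inhibition value.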
A short description of experiment [6]: NCI Yeast Anticancer Drug Screen. Data for the mlh1 rad18 strain (AID 175). As to conditions: S. cerevisiae mlh1 rad18 strain growth inhibition, hits give high values. In outline:
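Test agents were incubated with a yeast strain of defined genotype (DNA damage repair defect). Inhibition of growth was derived by comparison with vehicle-exposed cultures.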

Setting [7] is: at 5.0 µM (retest, dose inferred, filed as 0.5).
Where [8] appears, read: at 50.0 µM (retest, dose inferred, filed as 5.0).

This is part of a sample that, as a whole, favours compounds with a hit. Of some 79,000 tested, about 15% had one in any assay. Unmarked numbers belong to inactive results. Activity calls are given as the source filed them. Cut-off read from the data, not from the text of the source: active = growth inhibition above about 70%; inactive = the rest.

For `CC1(C)CC(=O)C(C=NC(=S)c2ccccc2)=C(O)C1`, the growth inhibition was 21% in experiment [1] (setting [7]); 27% in experiment [1] (setting [8]); -43.3% in experiment [1] (at 50.0 µM); 4% in experiment [2] (setting [7]); 13% in experiment [2] (setting [8]); -54% in experiment [2] (at 50.0 µM). Also, the growth inhibition in experiment [3] (setting [7]) was 6%; in experiment [3] (setting [8]), 9%; in experiment [3] (at 50.0 µM) it was -37.1%; in experiment [4] (setting [7]) it was 11%; in experiment [4] (setting [8]), 14%; in experiment [4] (at 50.0 µM), -0.6%. Moreover, the growth inhibition is 20% in experiment [5] (setting [7]); 32% in experiment [5] (setting [8]); -13.4% in experiment [5] (at 50.0 µM); 14% in experiment [6] (setting [7]); 27% in experiment [6] (setting [8]); 22.1% in experiment [6] (at 50.0 µM).

For the compound `O=C1C(Cl)C(c2cc(Br)cc(Br)c2O)N1n1cnc2ccccc2c1=O` (stereo not given), the growth inhibition was 15% in experiment [1] (setting [7]); 96% (active) in experiment [1] (setting [8]); 89.8% (active) in experiment [1] (at 50.0 µM); 35% in experiment [2] (setting [7]); 94% (active) in experiment [2] (setting [8]); 86.7% (active) in experiment [2] (at 50.0 µM). For the same compound, the growth inhibition is 25% in experiment [3] (setting [7]); 98% (active) in experiment [3] (setting [8]); 94.5% (active) in experiment [3] (at 50.0 µM); -16% in experiment [4] (setting [7]); 87% (active) in experiment [4] (setting [8]); 59.2% in experiment [4] (at 50.0 µM). In addition, the growth inhibition in experiment [5] (setting [7]) was 22%; in experiment [5] (setting [8]), 98% (active); in experiment [5] (at 50.0 µM) it was 93% (active); in experiment [6] (setting [7]) it was 20%; in experiment [6] (setting [8]), 98% (active); in experiment [6] (at 50.0 µM), 97.7% (active).

As for `O=[N+]([O-])c1cccc(/C=N/Nc2ccc3ccccc3n2)c1O`, the growth inhibition was 30% in experiment [1] (setting [7]); 20% in experiment [1] (setting [8]); 98% (active) in experiment [1] (at 50.0 µM); 1% in experiment [2] (setting [7]); -23% in experiment [2] (setting [8]); 98.8% (active) in experiment [2] (at 50.0 µM). For the same compound, the growth inhibition is 26% in experiment [3] (setting [7]); 24% in experiment [3] (setting [8]); 97.4% (active) in experiment [3] (at 50.0 µM); 1% in experiment [4] (setting [7]); 3% in experiment [4] (setting [8]); 93.3% (active) in experiment [4] (at 50.0 µM). Moreover, the growth inhibition is 2% in experiment [5] (setting [7]); 7% in experiment [5] (setting [8]); 97.8% (active) in experiment [5] (at 50.0 µM); 16% in experiment [6] (setting [7]); 14% in experiment [6] (setting [8]); 97.5% (active) in experiment [6] (at 50.0 µM).

In the case of `COc1ccc(-c2c(COC(C)=O)c(COC(C)=O)c3n2CCC3)cc1`, the growth inhibition is -4% in experiment [1] (setting [7]); 34% in experiment [1] (setting [8]); 98.5% (active) in experiment [1] (at 50.0 µM); -4% in experiment [2] (setting [7]); 19% in experiment [2] (setting [8]); 99.1% (active) in experiment [2] (at 50.0 µM). The growth inhibition in experiment [3] (setting [7]) was -6%; in experiment [3] (setting [8]), 23%; in experiment [3] (at 50.0 µM) it was 98.9% (active); in experiment [4] (setting [7]), -3%; in experiment [4] (setting [8]), -4%; in experiment [4] (at 50.0 µM), 97.8% (active). Also, the growth inhibition in experiment [5] (setting [7]) is -6%; in experiment [5] (setting [8]), -3%; in experiment [5] (at 50.0 µM), 98.8% (active); in experiment [6] (setting [7]) it was -6%; in experiment [6] (setting [8]) it was 40%; in experiment [6] (at 50.0 µM), 98.8% (active).

Consider `O=C1Nc2ccccc2C(=O)C1(Cc1ccccc1)C(=O)c1ccccc1` (stereo not given), for which the growth inhibition is 14% in experiment [1] (setting [7]); 26% in experiment [1] (setting [8]); 97% (active) in experiment [1] (at 50.0 µM); -1% in experiment [2] (setting [7]); -9% in experiment [2] (setting [8]); 97.2% (active) in experiment [2] (at 50.0 µM). The growth inhibition in experiment [3] (setting [7]) was 11%; in experiment [3] (setting [8]) it was 25%; in experiment [3] (at 50.0 µM) it was 97.5% (active); in experiment [4] (setting [7]), -1%; in experiment [4] (setting [8]) it was 10%; in experiment [4] (at 50.0 µM) it was 97.5% (active). The growth inhibition in experiment [5] (setting [7]) was 11%; in experiment [5] (setting [8]) it was 12%; in experiment [5] (at 50.0 µM), 97.5% (active); in experiment [6] (setting [7]), 4%; in experiment [6] (setting [8]) it was 33%; in experiment [6] (at 50.0 µM), 97.4% (active).

These data come from PubChem BioAssay (NCI).
